# SMN2 splice enh: SMN2 splice variant enhancement; HEK293 SMN2-luciferase splicing reporter, luminescence, 30-36 h; Potency, µM (top dose mostly 46.1 µM), inactives show top-dose activity change, positive = activation, actives largely listed as activators; 210,000 tested, 2.8% active; note: % of control where 0% means no effect; nearly all actives have a fitted effect of over 55% in size
#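 qHTS luciferase splicing reporter: luminescence rises when SMN2 exon 7 is included in transfected HEK293 cells. Compound exposure lasted 30-36 h at 37C, with 4.5 mM final sodium butyrate as control, followed by a ONE-Glo read.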
# FLuc counter: inhibits or activates purified firefly luciferase, miR-21 counter-screen; Potency, µM (top dose mostly 57.5 µM), for inactives: at the highest dose activity change, negative = inhibition, usual class: inhibitors; purified FLuc, Km substrates, luminescence inhibition; 360,000 tested, 6.9% active; P08659;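 note: plate controls were vehicle for no effect and reference inhibitor for full effect; nearly all actives have a fitted effect of over 55% in size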
# Target sequence (P08659 whole entry, looked up): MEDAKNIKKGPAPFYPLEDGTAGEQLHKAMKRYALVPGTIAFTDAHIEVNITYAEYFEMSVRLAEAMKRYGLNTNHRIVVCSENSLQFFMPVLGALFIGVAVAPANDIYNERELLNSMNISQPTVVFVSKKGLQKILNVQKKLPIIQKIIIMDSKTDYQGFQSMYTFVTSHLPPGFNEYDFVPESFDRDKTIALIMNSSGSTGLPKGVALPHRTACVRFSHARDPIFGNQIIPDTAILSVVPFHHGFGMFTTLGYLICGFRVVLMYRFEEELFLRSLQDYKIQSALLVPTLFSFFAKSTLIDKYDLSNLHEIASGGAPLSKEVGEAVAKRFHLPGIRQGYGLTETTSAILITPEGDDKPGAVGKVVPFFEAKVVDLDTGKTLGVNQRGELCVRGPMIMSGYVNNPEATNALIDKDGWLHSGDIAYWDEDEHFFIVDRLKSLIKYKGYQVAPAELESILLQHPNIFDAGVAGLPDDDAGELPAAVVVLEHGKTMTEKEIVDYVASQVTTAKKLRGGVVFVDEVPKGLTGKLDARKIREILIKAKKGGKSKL
#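 Biochemical qHTS of compounds, final roughly 60 µM downward over six points, against 10 nM purified firefly luciferase using Km concentrations of substrates (10 uM D-luciferin, 10 uM ATP) in Tris acetate pH 7.5 buffer; luminescence output.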
# ELG1 genotox: genotoxicity induction in ELG1-luciferase HEK293T cells; 330,000 tested, 1.3% active; AID 504466; Potency, µM (series often up to 46 µM), for inactives: at the highest dose activity change, positive = activation, most hits filed as activators; HEK293T ELG1-luciferase reporter, luminescence, 16 h; note: % of control where 0% means no effect; nearly all actives have a fitted effect of over 60% in size
#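 16 hr compound incubation (37 °C, 5% CO2) of HEK293T cells carrying luciferase-tagged ELG1; luciferase then measured by ONE-Glo luminescence after 30 min at RT.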
# NPC1 prom act: NPC1 promoter activation. Huh7 NPC1 promoter luciferase reporter, 24 h. Potency, µM (titrated, usually from 9.22 µM), for the others: top-dose activation, hits mostly activators. 320,000 tested, 2.4% active. AID 485313; note: % of control where 0% means no effect; nearly all actives have a fitted effect of over 60% in size
#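 Cells: Huh7 expressing luciferase under the NPC1 promoter, 1500/well. Seeded 2 h, compound added, incubated 24 h at 37 °C. Luciferase reagent, 10 min ambient, then luminescence.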
# Rab9 promoter act: Rab9 promoter activation. Huh7 Rab9 promoter-luciferase reporter, luminescence, 24 h. Potency, µM (doses to about 9.22 µM), for inactives: at the highest dose activation, negative = inhibition, most hits filed as activators. 320,000 tested, 2.8% active. AID 485297; note: % of control where 0% means no effect; nearly all actives have a fitted effect of over 60% in size
#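 Luminescence from Amplite-detected luciferase (10 minutes, ambient) reports Rab9 promoter activation. Before that, stable Rab9-luciferase Huh7 cells (1500/well, reduced-serum OP-MEM I plus 10% FBS) were exposed to compound for 24 hours at 37C.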
# ELG1 repair inh: ELG1-dependent DNA repair inhibition; 330,000 tested, 2.3% active; HEK293T ELG1-luciferase reporter, luminescence, 16 h; DNA damage induced by 5-fluorouridine; Potency, µM (doses to about 46.1 µM), without a hit: top-dose activity change, negative = inhibition, hits mostly inhibitors; note: % is set by controls: 0 for no effect and ±100 for the full control effect; nearly all actives have a fitted effect of over 55% in size
#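 Quantitative HTS, concentration-response format. 2,000 cells/well co-treated with 5-fluorouridine and compound, 16 hr in 5% CO2 at 37 °C; ONE-Glo luminescence read after 30 min.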
# * marks the source's active call; other numbers are inactive results; ? = inconclusive; . = no result given; [ ] = dose if it differs, or a comment. Rows were chosen to be rich in hits. Some 9.2% of all compounds tested hit in one or more screens of this group. Calls come from the whole dose curve; as a rule, active = well fitted curve in the direction sought with a large enough effect; inconclusive = small, poorly fitted or top-dose-only effect, or another doubt; inactive = no such curve, though single readings can be large; an effect the other way counts as inactive or inconclusive. Potency is the fitted concentration of half-maximal effect.
SMILES,SMN2 splice enh,FLuc counter,ELG1 genotox,NPC1 prom act,Rab9 promoter act,ELG1 repair inh
c1ccc2c(c1)c1ccccc1n2Cn1c2ccccc2c2ccccc21,-2%[9.22 µM],.,.,.,.,.
COc1ccccc1N1CCN(C(=O)c2cc3c(=O)n(C)c4ccccc4c3n2C)CC1,6%,2%,-9%,1%,-1%,16µM*
CSc1ccc(NC(=O)N2CC=C(n3c(=O)[nH]c4ccccc43)CC2)cc1,-44%,?,-10%,-7%,-5%,23µM*
COc1cccc(NC(=O)COc2ccc3c(c2)CCC3)c1,-1%,15µM*,17%,5%,1%,?
CC(NC(=O)/C(=C\c1ccco1)NC(=O)c1ccccc1Br)C(=O)O (centres undefined),.,7%,-2%,-3%,-4%,-12%
Nc1nnc(CCS(=O)(=O)c2ccc(Br)cc2)s1,13%,-2%,-2%,4%,-2%,3%
CCCN1C(=O)CC(=O)N=C1SCC(=O)Nc1ccccc1F,.,.,-1%,.,.,13%
COc1ccc2nc(Nc3nc(CSc4nc5ccccc5[nH]4)cc(=O)[nH]3)nc(C)c2c1,107%,?,-7%,-5%,-23%,5.8µM*
O=c1/c(=C\c2ccc3c(c2)OCO3)sc2n1CCCN=2,?,4.3µM*,3.3µM*,0.89µM*,3.5µM*,?
NC(N)=N/N=C/c1ccc(OCc2ccc(Cl)cc2)cc1,.,6µM*,?,3.5µM*,?,?
COc1ccc(N2CC(NC(=O)C3CCCCC3)CC2=O)cc1 (centres undefined),.,1%,.,.,.,.
CCN(CC)S(=O)(=O)c1ccc(N2CCOCC2)c(NC(=O)COc2ccccc2)c1,-57%,-1%,-7%,-3%,7%,?
Cc1ccc(C(=O)NC2CC3CCC(C2)N3C)cc1 (centres undefined),.,.,-1%,-1%,0%,4%
Cc1cccc(-c2cc(N)n(-c3ccccc3)n2)c1,11µM*,4.3µM*,?,1.3µM*,0.79µM*,?
O=C(CN1CCOCC1)Nc1ccc2c(c1)OCCO2,.,?,10%,25%,26%,?
Oc1ccc(C=Nc2cccc3ncccc23)c(O)c1,24%,2%,-7%,-2%,-8%,-2%
COc1ccc(CNc2oc(/C=C/c3cc(OC)c(OC)c(OC)c3)nc2C#N)cc1,?,3%,.,.,.,.
Cc1cc(C)n(-c2ccc(C(=O)Nc3ccc4c(c3)OCCO4)cc2)n1,17%,8.5µM*,?,?,?,0%
O=C(O)COc1ccc(/C=C/c2nc3ccc([N+](=O)[O-])cc3s2)cc1,.,4.8µM*,3%,7%,4%,27%
O=C(CC(Nc1ccccc1Cl)C(=O)OCC(=O)c1cccs1)c1ccccc1 (centres undefined),-8%,-18%,?,5%,15%,?
CCOC(=O)N1CCN(C(=S)NC(=O)/C=C/c2ccc(C)cc2)CC1,.,13µM*,0%,-5%,-1%,0%
O=C(NN=C1CCCC1)c1ccccc1O,.,?,0%,-1%,6%,7%
Cc1csc(NC(=O)c2cccc(C)c2C)n1,.,15µM*,?,3.2µM*,2.8µM*,?
CC(C)(C)C(=O)Nc1ccc(C(=O)N/N=C/c2ccccc2OC(=O)c2ccc(Cl)cc2)cc1,-82%,-10%,0%,-11%,-20%,18µM*
COc1ccc(CNC(=O)COC(=O)c2n[nH]c3ccccc23)cc1,-10%,6%,-2%,-3%,-1%,-21%
SMILES,SMN2 splice enh,FLuc counter,ELG1 genotox,NPC1 prom act,Rab9 promoter act,ELG1 repair inh
CC(CCCC(C)(C)O)NC(=O)c1cc(COc2ccc3ncccc3c2)on1 (centres undefined),-41%,-21%,-2%,-24%,-44%,2.6µM*
c1ccc(N2CCN(c3cnc4ccccc4n3)CC2)cc1,3.5µM*,3.4µM*,1%,1.6µM*,1.1µM*,?
O=C(O/N=C1\CCS(=O)(=O)c2sccc21)c1ccccc1,-11%,2.7µM*,2%,-6%,0%,-1%
CCN(CC)c1ccc(/C=N/N=C(N)N)c(O)c1,-37%,-5%,10%,-11%,-19%,-10%
O=C(Nc1cccc(Cl)c1)Nc1csc([N+](=O)[O-])c1,.,19µM*,-8%,-6%,-14%,?
Cc1ccc(C(=O)Nc2nnc(C)s2)o1,0%,-3%,4%,13%,15%,?
Cc1ccccc1CN(C)C(=O)COC(=O)c1ccc2[nH]c(C)c(C)c2c1,.,.,-4%,.,.,26µM*
CCOc1ccc(C=Nc2cccc3ncccc23)cc1,-2%,21µM*,0%,-1%,2%,17%
CNc1cc([N+](=O)[O-])ccc1OCc1ccccc1,.,19µM*,9%,16%,16%,28%
CCOCCCNC(=O)C(c1ccccc1)N(Cc1cccs1)C(=O)c1ccc(NC(C)=O)cc1 (centres undefined),4%,1%,.,.,.,.
COC(=O)c1c(SC)nc2ccccc2c1OCc1ccccc1C,.,-2%,.,.,.,.
CC(=O)c1ccc(OCC(O)COc2ccc(C(C)=O)cc2)cc1,-26%,-1%,3%,-1%,12%,-5%
COC(=O)C1=NN(C(=O)c2ccccc2)C(C)(O)C1 (centres undefined),-8%,4%,1%,-2%,-1%,?
Cc1ccc(C(=O)Nc2ccc(N3CCCC3)cc2)cc1,11µM*,?,?,?,1.8µM*,?
Cc1ccc(SCC(=O)Nc2ccc(-c3nc4ccccc4[nH]3)cc2)cc1,5.6µM*,-8%,?,?,?,9%
Nc1ccccc1N=c1ssnc1Cl,11%,?,-1%,12%,1%,-1%
COc1ccccc1C(=O)N1CCN(c2nc3cc(C)c(C)cc3cc2C#N)CC1,-85%,-14%,0%,2%,-3%,23µM*
Cc1ccc(N=c2oc3cc(O)ccc3cc2C(N)=O)cc1,.,19µM*,-2%,?,4.5µM*,?

# Screening results from PubChem BioAssay.
